Results as given in PubChem BioAssay (NCI).
About 79,000 compounds went through this panel and 15% of them were active in at least one assay; those are over-represented in the sample as a whole. Unmarked numbers belong to inactive results. Calls of active or inactive are those of the source. Rule as the data show it: active = growth inhibition above about 70%; inactive = the rest.

Columns and labels:
[1] = NCI Yeast Anticancer Drug Screen. Data for the rad50 strain (AID 155);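 also: 0% = growth of vehicle-only cultures of the same strain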; conditions: S. cerevisiae rad50 strain growth inhibition; at 50.0 µM; stronger effect = higher value
How it was run: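 Relative growth inhibition (compound vs vehicle) was measured in yeast with a defined repair-gene alteration.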

[2] = NCI Yeast Anticancer Drug Screen. Data for the mec2-1 strain (AID 157); conditions: S. cerevisiae mec2-1 strain, at 50.0 µM, stronger effect = higher value
How it was run: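 Strain: mec2-1 (DNA repair/cell cycle alteration). Compound exposure, then growth measured; inhibition expressed relative to vehicle.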

[3] = NCI Yeast Anticancer Drug Screen. Data for the sgs1 mgt1 strain (AID 161);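 also: 0% = growth of cultures given vehicle only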; conditions: S. cerevisiae sgs1 mgt1 strain, at 50.0 µM, stronger effect = higher value
How it was run: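 Genetically altered yeast, compound exposure, growth inhibition relative to vehicle.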

[4] = NCI Yeast Anticancer Drug Screen. Data for the cln2 rad14 strain (AID 165);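 also: 0% = growth equal to vehicle treated cultures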; conditions: S. cerevisiae cln2 rad14 strain, at 50.0 µM, stronger effect = higher value
How it was run: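 Compounds are applied to the cln2 rad14 yeast strain, and growth is then compared with that of vehicle-treated cultures to give inhibition.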

[5] = NCI Yeast Anticancer Drug Screen. Data for the bub3 strain (AID 167); conditions: S. cerevisiae bub3 mutant strain, at 50.0 µM, stronger effect = higher value
How it was run: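 Screening used yeast with an engineered genetic alteration affecting cell cycle control. Compound-exposed cultures were compared with vehicle cultures, and reduced growth was taken as inhibition.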

[6] = NCI Yeast Anticancer Drug Screen. Data for the mlh1 rad18 strain (AID 175); conditions: S. cerevisiae mlh1 rad18 strain growth inhibition; at 50.0 µM; stronger effect = higher value
How it was run: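 Read-out is yeast growth inhibition, calculated against vehicle-only controls. The compound was applied to a strain engineered with DNA damage repair alterations.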

| SMILES | growth inhibition [1] | growth inhibition [2] | growth inhibition [3] | growth inhibition [4] | growth inhibition [5] | growth inhibition [6] |
| --- | --- | --- | --- | --- | --- | --- |
| CN(C)CC(O)CNC(=O)Nc1ccccc1 (stereo not given) | 0.6% | 14.2% | 12.7% | 0.35% | -0.05% | -42.8% |
| CCN(CC)c1ccc2cc(C(=O)Nc3nc(C45CC6CC(CC(C6)C4)C5)cs3)c(=O)oc2c1 | -17.4% | -25.9% | -16.9% | -17.6% | -13.9% | -16.1% |
| Fc1c(F)c(-c2c(F)c(F)c(Br)c(F)c2F)c(F)c(F)c1Br | 2.5% | -14.6% | -7.45% | 6.15% | 20.6% | -0.65% |
| NS(=O)(=O)c1ccc(NC(=O)Nc2ccc(Cl)cc2[N+](=O)[O-])cc1 | -9.5% | 18.6% | 30.1% | -16.7% | 29.9% | 30.4% |
| CC1=Nc2ccccc2C1(C)C | 8.25% | 8.8% | 15% | 21.2% | 4.55% | 9.3% |
| CCOC(=O)C1C/C2=C(/CCCCCCCCCC2)SCCCS1 (stereo not given) | 4.35% | 5.2% | -9% | 2.15% | -13.7% | -23.7% |
| CC(=O)Nc1c(C)ccc(C)c1C(=O)O | 3.65% | -0.7% | 8.25% | 1.15% | 13.8% | 11.8% |
| O=C1Nc2ccccc2Nc2nc3cccccc-3c21 | 9.85% | -15.2% | -2.4% | 16.8% | -6.6% | -13.8% |
| CCOC(=O)/C(C#N)=N/Nc1ccc(S(=O)(=O)NC(C)=O)cc1 | -16.6% | -10.5% | 5.8% | 11.5% | -2.95% | -4.4% |
| C=CCCCCCCCCC(=O)NCCCN1CCOCC1 | 77.5% (active) | 76.1% (active) | 93.5% (active) | 83.6% (active) | 85% (active) | 94.7% (active) |
| C(=C/c1ccccn1)/c1ccccc1 | 39.4% | 15.1% | 21.3% | 16.5% | 14.6% | 11.1% |
| CCCN=C(NC(=O)c1ccc(Cl)cc1)SC | -16.3% | -41.5% | -6.05% | -6.7% | 8.05% | -46.4% |
| Cc1ccc(S(=O)(=O)N/N=C2/C(=O)N(c3ccc(Cl)cc3C)C(=O)C(=O)C2c2nc3ccccc3s2)cc1 (stereo not given) | 0.85% | 20.7% | 1.85% | 7.5% | -2.1% | 11.2% |
| CN1CCc2nc(N)nc(-c3nc(N)nc4c3CN(C)CC4)c2C1 | -3.15% | -12.2% | -11.4% | -17.1% | -37.1% | -1.8% |
| CC(C)(C)c1cc(C(=S)N2CCN(C(=S)c3cc(C(C)(C)C)c(O)c(C(C)(C)C)c3)CC2)cc(C(C)(C)C)c1O | 4.05% | -10.7% | -10.9% | -48.5% | 2.45% | -16.9% |
| CCC(=O)CCc1ccc(OC)cc1 | 4.55% | -6.75% | -3.85% | -20.6% | -12.2% | -13.8% |
| O=[N+]([O-])c1ccc2c(N3CCC(CCCC4CCN(c5ncnc6cc([N+](=O)[O-])ccc56)CC4)CC3)ncnc2c1 | 2.55% | -16.7% | 39% | 19.2% | -10.8% | -2.9% |
| Cc1ccc(NC(=O)CC2Sc3ccccc3NC2=O)c(C)c1 (stereo not given) | -7.6% | -7.35% | 7.5% | -4.4% | -20.3% | -11.8% |
| CN(C)c1ccc(/C=C/C=C/C(=O)c2ccccc2)cc1 | -5.35% | 16.2% | -0.1% | 5.55% | -13.8% | -7.4% |
| NC(=O)N/N=C/C1CCc2ccccc2C1 (stereo not given) | 6.45% | -10.4% | -12.3% | -6.2% | -1.4% | 1.5% |

| SMILES | growth inhibition [1] | growth inhibition [2] | growth inhibition [3] | growth inhibition [4] | growth inhibition [5] | growth inhibition [6] |
| --- | --- | --- | --- | --- | --- | --- |
| CN(C)c1ccc(CC2Cc3ccccc3C2O)cc1 (stereo not given) | 6.75% | -6.55% | 10.2% | -11.7% | 12.3% | 5.9% |
| CCOC(=O)C(CCC(=O)OC)C(=O)OCC | -2.45% | -1.75% | -32.5% | -28.2% | -5.25% | 1.6% |
| O=C(N/N=C(/c1nc2ccc(Cl)cc2[nH]c1=O)C(O)c1ccc(Cl)cc1Cl)c1ccncc1 (stereo not given) | 12.5% | 10.2% | -15.5% | -34.6% | -3.6% | 23.1% |
| Cc1ccc(S(=O)(=O)OC/C(=C(/c2ccccc2)c2ccc(Cl)cc2)c2ccccc2)cc1 | 96.8% (active) | 97.5% (active) | 95.8% (active) | 87.3% (active) | 95.3% (active) | 96.6% (active) |
| Nc1cccc2c1C(=O)c1c(N)cccc1C2=O | 99.3% (active) | 99.4% (active) | 94.7% (active) | 98.7% (active) | 99.2% (active) | 99.1% (active) |
| Oc1cc(OCCCc2ccc(F)cc2)cc2ccc3ccccc3c12 | 50.5% | 43.5% | 20.8% | -32.5% | 54% | 43.1% |
| C=C(C)C(=O)Nc1ccc2nn(-c3ccccc3O)nc2c1 | -24.9% | -25.4% | 1.75% | 8.15% | -14.2% | 5.3% |
| CSc1nc2c(c(O)c(C)c(=O)n2C2OC(COC(C)=O)C(OC(C)=O)C(OC(C)=O)C2OC(C)=O)c(=O)n1C (stereo not given) | 10.1% | -4.3% | 62.8% | 32.9% | 34.7% | 7.25% |
| CCOC(=O)C(=O)/C(=C/N1CCNC1=S)C(=O)OCC | -28.6% | -9.05% | -26.8% | 32.4% | -4.35% | -25.9% |
| Cc1ccccc1NC(=O)Nc1ccccc1C | -3.8% | -15.3% | 3.45% | -23% | -20.2% | -11.9% |
| CCN(CC)c1nc(N(C)C)nc(N(C)C)n1 | -9% | -4.3% | 2.15% | -7.25% | 18.7% | 7% |
| NC(N)=NC1NCC(=O)S1 (stereo not given) | 0.2% | -5.65% | 4.3% | 4.6% | 7.15% | 21.9% |
| CCOC(=O)C1(N)CC1 | 4.65% | 7.1% | 2.8% | -10% | -11.4% | 17.2% |
| Cc1ccc(C(=O)C[n+]2ccccc2)c(O)c1 | -5.45% | -9.9% | 8.85% | -38% | 4.65% | 14.1% |
| CCCCOC(=O)C1CCCCC1C(=O)OCCCC (stereo not given) | -3.7% | 14.8% | -0.45% | 63.1% | 12.2% | -21.4% |
| COC(=O)C1=C(C)N(NC(=O)c2cccc(Cl)c2)C(C)(O)C12CCOC2=O (stereo not given) | 37.6% | -21.6% | 4.15% | 6.65% | 0.6% | 38.1% |
| COc1ccc(C(=O)N/N=C/c2ccccc2Cl)cc1 | 1% | 0.45% | 19.1% | -10.6% | 19.4% | 18.4% |
| COc1ccc(OC)c2c(Cl)ccnc12 | 17.1% | 15.1% | 15.6% | 20.8% | 11.1% | 24.5% |
| CCOC1(OCC)C([N+](=O)[O-])=CC(=[N+]([O-])O)C=C1[N+](=O)[O-] | 3.8% | -4.1% | -7.15% | 3.75% | -8.8% | -21.2% |
| Cc1cc(NN)c2cc3c(cc2n1)OCO3 | 12.4% | -2.6% | 5.05% | -46% | -5.7% | 24.1% |
